Compounds without any hit were thinned out: in the full panel of roughly 79,000, 15% have a hit. Active and inactive are the calls of the source. Rule as the data show it: active = growth inhibition above about 70%; inactive = the rest.
Key:
[1] = NCI Yeast Anticancer Drug Screen. Data for the rad50 strain (AID 155);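 also: 0% = growth of vehicle-only cultures of the same strain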; settings: S. cerevisiae rad50 strain growth inhibition, active compounds read high
How it was run: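 Readout: growth inhibition relative to vehicle-treated cultures. Compound exposure was carried out in a genetically defined yeast strain deficient in DNA damage repair.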

[2] = NCI Yeast Anticancer Drug Screen. Data for the mec2-1 strain (AID 157); settings: S. cerevisiae mec2-1 strain, active compounds read high
How it was run: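 Each compound was tested on mec2-1 yeast, a strain altered in DNA damage repair or cell cycle control. Growth inhibition is reported relative to vehicle.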

[3] = NCI Yeast Anticancer Drug Screen. Data for the sgs1 mgt1 strain (AID 161);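 also: 0% = growth of cultures given vehicle only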; settings: S. cerevisiae sgs1 mgt1 strain, active compounds read high
How it was run: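 Inhibition of yeast growth, normalised to vehicle-treated controls, is reported for a strain bearing genetic alterations in DNA damage repair.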

[4] = NCI Yeast Anticancer Drug Screen. Data for the cln2 rad14 strain (AID 165);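 also: 0% = growth equal to vehicle treated cultures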; settings: S. cerevisiae cln2 rad14 strain, active compounds read high
How it was run: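 Test compounds were added to cln2 rad14 yeast cultures; inhibition of growth was then determined by comparison with vehicle treatment.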

[5] = NCI Yeast Anticancer Drug Screen. Data for the bub3 strain (AID 167); settings: S. cerevisiae bub3 mutant strain, active compounds read high
How it was run: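 Readout: yeast growth inhibition, expressed relative to vehicle-only wells. The test organism is a mutant strain from a panel with lesions in DNA repair or checkpoint genes.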

[6] = NCI Yeast Anticancer Drug Screen. Data for the mlh1 rad18 strain (AID 175); settings: S. cerevisiae mlh1 rad18 strain growth inhibition, active compounds read high
How it was run: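 Inhibition values reflect reduced growth of mutant yeast versus vehicle-treated controls following compound exposure; the mutations affect DNA damage repair.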

[7] = at 5.0 µM (retest, dose inferred, filed as 0.5)
[8] = at 50.0 µM (retest, dose inferred, filed as 5.0)

Measured: growth inhibition

C=COCCN1CCN(CCCN2c3ccccc3Sc3ccc(C(F)(F)F)cc32)CC1
active: [1]; [8] 99% | [1]; at 50.0 µM 99.5% | [2]; [8] 99% | [2]; at 50.0 µM 99% | [3]; [8] 99% | [3]; at 50.0 µM 99.7% | [4]; [8] 99% | [4]; at 50.0 µM 98.7% | [5]; [8] 99% | [5]; at 50.0 µM 98.5% | [6]; [8] 99% | [6]; at 50.0 µM 99.3%
inactive: [1]; [7] -4% | [2]; [7] -4% | [3]; [7] -1% | [4]; [7] -2% | [5]; [7] 1% | [6]; [7] 1%

CCC(c1ccc(O)cc1)C(CC)c1ccc(OCC(N)=O)cc1 (configuration not stated)
inactive: [1]; [7] 10% | [1]; [8] -5% | [2]; [7] 0% | [2]; [8] -10% | [3]; [7] -16% | [3]; [8] 7% | [4]; [7] -18% | [4]; [8] -22% | [5]; [7] -15% | [5]; [8] 27% | [6]; [7] 20% | [6]; [8] 44%
active: [1]; at 50.0 µM 90.1% | [2]; at 50.0 µM 80.5% | [3]; at 50.0 µM 89.8% | [4]; at 50.0 µM 78.8% | [5]; at 50.0 µM 93% | [6]; at 50.0 µM 91.3%

CC(NNC(=S)N1CCCCCC1)c1cccnn1 (configuration not stated)
active: [1]; [7] 99% | [1]; [8] 99% | [1]; at 50.0 µM 89% | [2]; [7] 98% | [2]; [8] 99% | [2]; at 50.0 µM 93% | [3]; [7] 97% | [3]; [8] 99% | [3]; at 50.0 µM 89.2% | [4]; [7] 98% | [4]; [8] 99% | [4]; at 50.0 µM 90.5% | [5]; [7] 98% | [5]; [8] 99% | [5]; at 50.0 µM 91.6% | [6]; [7] 99% | [6]; [8] 99% | [6]; at 50.0 µM 85%

CC/C(=C(/CC)c1ccc([O-])cc1)c1ccc([O-])cc1.CC/C(=C(\CC)c1ccc([O-])cc1)c1ccc([O-])cc1.O=C([CH-]C(=O)c1ccccc1)c1ccccc1.O=C([CH-]C(=O)c1ccccc1)c1ccccc1.O=C([CH-]C(=O)c1ccccc1)c1ccccc1.O=C([CH-]C(=O)c1ccccc1)c1ccccc1.[Ti+4].[Ti+4]
inactive: [5]; at 50.0 µM 60.9%
active: [1]; [7] 84% | [1]; [8] 96% | [1]; at 50.0 µM 77.3% | [2]; [7] 97% | [2]; [8] 97% | [2]; at 50.0 µM 84% | [3]; [7] 97% | [3]; [8] 96% | [3]; at 50.0 µM 84.4% | [4]; [7] 94% | [4]; [8] 96% | [4]; at 50.0 µM 80% | [5]; [7] 98% | [5]; [8] 88% | [6]; [7] 94% | [6]; [8] 93% | [6]; at 50.0 µM 80%

CCC1=C(c2ccccc2)C(O)(c2ccccc2)C(CC)C1=O (configuration not stated)
inactive: [1]; [7] -3% | [2]; [7] -5% | [3]; [7] -7% | [4]; [7] 5% | [5]; [7] -4% | [6]; [7] -2%
active: [1]; [8] 99% | [1]; at 50.0 µM 94% | [2]; [8] 99% | [2]; at 50.0 µM 92.5% | [3]; [8] 99% | [3]; at 50.0 µM 97.3% | [4]; [8] 99% | [4]; at 50.0 µM 92.2% | [5]; [8] 99% | [5]; at 50.0 µM 97.7% | [6]; [8] 98% | [6]; at 50.0 µM 97.8%

COC(=O)/C=C/c1c2ccccc2cc2ccccc12
inactive: [1]; [7] 11% | [1]; [8] 28% | [1]; at 50.0 µM 14.8% | [2]; [7] 13% | [2]; [8] 39% | [2]; at 50.0 µM 25.2% | [3]; [7] 18% | [3]; [8] 46% | [3]; at 50.0 µM 64.3% | [4]; [7] 8% | [4]; [8] 24% | [4]; at 50.0 µM 39.8% | [5]; [7] 9% | [5]; [8] 28% | [5]; at 50.0 µM 37% | [6]; [7] 6% | [6]; [8] 36%
active: [6]; at 50.0 µM 75.3%

CC(C)(C)c1ccc(C(=O)n2c(=S)oc3ccc(Cl)cc32)cc1
inactive: [1]; [7] 50% | [1]; at 50.0 µM 65% | [2]; [7] 44% | [2]; at 50.0 µM 61.4% | [3]; [7] 46% | [4]; [7] 39% | [4]; at 50.0 µM 39.5% | [5]; [7] 43% | [5]; [8] 64% | [5]; at 50.0 µM 59.5% | [6]; [7] 51% | [6]; at 50.0 µM 63%
active: [1]; [8] 85% | [2]; [8] 91% | [3]; [8] 92% | [3]; at 50.0 µM 81.8% | [4]; [8] 73% | [6]; [8] 88%

O=C(CN1CCCCC1)CC(O)(C(F)(F)F)C(F)(F)F
inactive: [1]; [7] 29% | [1]; [8] 39% | [1]; at 50.0 µM 5.85% | [2]; [7] 20% | [2]; [8] 33% | [2]; at 50.0 µM 8.45% | [3]; [7] 10% | [3]; [8] 20% | [3]; at 50.0 µM 6.25% | [4]; [7] 2% | [4]; [8] 50% | [4]; at 50.0 µM 15.6% | [5]; [7] 11% | [5]; [8] 23% | [5]; at 50.0 µM 7.5% | [6]; [7] 31% | [6]; [8] 34%
active: [6]; at 50.0 µM 77.3%

COC(=O)c1ccc(-c2ccccc2)cc1
active: [1]; [8] 83% | [1]; at 50.0 µM 82.3% | [2]; [8] 94% | [2]; at 50.0 µM 99.2% | [3]; [8] 82% | [3]; at 50.0 µM 98% | [5]; [8] 92% | [5]; at 50.0 µM 96% | [6]; [8] 86% | [6]; at 50.0 µM 96.8%
inactive: [1]; [7] -1% | [2]; [7] 1% | [3]; [7] 3% | [4]; [7] -2% | [4]; [8] 55% | [4]; at 50.0 µM 44.2% | [5]; [7] 10% | [6]; [7] 2%

From PubChem BioAssay (NCI)
